# Abeta rescue: restores growth of yeast expressing A-beta42 peptide; yeast expressing A-beta42, growth rescue, OD600, 48 h; response scale: 0% DMSO, 100% iron-clioquinol control; Potency, µM (top dose mostly 46.1 µM), hits mostly activators; 0.063% of 410,000 active; AID 1347071; further: nearly all actives have a fitted effect of over 55% in size
#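 Yeast A-beta toxicity model in growth medium with pinned compounds, 48 h at 30 C; growth read as absorbance at 600 nm. Normalized to FeCl3/clioquinol equimolar mix (positive) and DMSO (negative).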
# FUS yeast rescue: FUS proteinopathy suppression in yeast. Potency, µM (series often up to 76.6 µM), most hits filed as activators. 0.24% of 390,000 active. S. cerevisiae FUS-expressing, growth rescue, OD600, 24 h;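 further: plate controls were DMSO vehicle for no effect and reference control for full effect; nearly all actives have a fitted effect of over 55% in size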
#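 Compound concentration series was pinned onto galactose-induced FUS-expressing yeast seeded at OD 0.005. Plates sat 24hr at 30C; absorbance at 600 nm gave growth. DMSO served as background control.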
# TDP43 rescue: TDP-43 toxicity inhibition in yeast; TDP-43 expressing yeast growth rescue, BacTiter-Glo, 24 h; Potency, µM (series often up to 46.1 µM), for inactives: at the highest dose growth rescue (activation), most hits filed as activators; 1.8% of 410,000 active; further: % of control where 0% means no effect; nearly all actives have a fitted effect of over 50% in size
#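 Growth rescue of TDP-43-toxic yeast measured as ATP luminescence (BacTiter-Glo). Cells grown to mid-log in raffinose, induced in galactose at OD600=0.02, exposed to compound 24 hr at 30 deg C.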
# aSyn yeast inh: inhibitors of alpha-synuclein toxicity in yeast; Potency, µM (highest dose often 46.1 µM), for inactives: at the top dose growth rescue (activation), most hits filed as activators; Yeast expressing alpha-synuclein, growth rescue, BacTiter-Glo, 24 h; 0.14% of 370,000 active; further: % of control where 0% means no effect; nearly all actives have a fitted effect of over 65% in size
#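 Rescue of yeast growth: cells expressing toxic alpha-synuclein, induced in galactose at OD600 0.02, incubated with compound 24 h at 30 C. ATP luminescence quantified growth; inhibitors of toxicity appear as activators.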
# Mito fusion act: mitochondrial division inhibition or fusion activation | S. cerevisiae fusion-defective mutant growth rescue, CellTiterGlo 48 h | Potency, µM (titrated, usually from 46.1 µM), for inactives: top-dose growth rescue (activation), actives largely listed as activators | 0.23% of 320,000 active | AID 485298; further: % of control where 0% means no effect; nearly all actives have a fitted effect of over 45% in size
#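 Read-out: ATP-based luminescence (CellTiterGlo, 10 min ambient) reporting growth of fusion-defective ts yeast after 48 hours at 37C on glycerol/ethanol YPEG medium in the presence of compound.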
# Numbers without * were called inactive; i = inactive; ? = inconclusive; . = no result given; ! = a repeat was not active; [ ] = remark or other dose. Only some compounds are listed: those with a hit (about 2.2% of all), similar ones and a draw of the others. The call rests on the fitted dose curve; in most records, active means well fitted curve in the direction sought with a large enough effect; inconclusive means small, poorly fitted or top-dose-only effect, or another doubt; inactive means no such curve, though single readings can be large; an effect the other way counts as inactive or inconclusive. Potency means the concentration at half of the fitted maximal effect.
SMILES,Abeta rescue,FUS yeast rescue,TDP43 rescue,aSyn yeast inh,Mito fusion act
Cc1cccc(NC(=S)NCc2ccc3c(c2)OCO3)c1,i,i,18µM*,-1%,2%
CCN(CC)S(=O)(=O)c1ccc2c(c1)nc(CN(C)C(=O)Nc1cccc(Cl)c1)n2C,i,i,-16%,.,.
CC1CCCN(S(=O)(=O)c2ccc(CN3C(=O)c4cccnc4C3=O)cc2)C1 (stereo not drawn),i,i,?,0.56µM*,7%
Cc1ccccc1OCC(=O)NNC(=S)NC(=O)c1ccco1,?,i,7.1µM*,?,-24%
CCOC(=O)c1cc2c(=O)n3ccccc3nc2n(CC2CCCO2)c1=NC(=O)c1ccccc1OCC (stereo not drawn),i,i,21%,.,.
CC(=O)Nc1nc(COc2ccccc2)cs1,i,i,5%,3%,3%
CC(C)(C)n1nnnc1C(c1ccccc1)N1CCN(c2ccc(C(F)(F)F)cn2)CC1 (stereo not drawn),i,i,35µM*,-1%,.
Cc1c(C)n(C)c2ccc(C(=O)N3CCN(c4ccccc4)CC3)cc12,i,i,16µM*,7%,13%
O=C(Nc1ccc2nc(SCC(=O)N3CCCc4ccccc43)sc2c1)c1cccc(Cl)c1,i,?,-8%,.,.
O=c1[nH][nH]c2c1[C@H](c1ccc(F)cc1)O[C@H](CCC(F)(F)F)C2,i,i,20µM*,?,.
Cc1ccc(S(=O)(=O)CCC(=O)OCc2ccc(Cl)cc2)cc1,i,.,25µM*,13%,13%
Cc1ccccc1S(=O)Cc1ccc(C(=O)N2CCN(c3cccc(C)c3C)CC2)o1 (stereo not drawn),i,i,35µM*,.,.
O=c1[nH][nH]c2c1C(c1ccc(F)cc1)OC(CCc1ccccc1)C2 (stereo not drawn),i,i,20µM*,14%,.
Cc1ccccc1Cn1c(=O)n(Cc2ccco2)c(=O)c2sc3ccccc3c21,i,i,13%,.,.
Cc1ccc(-c2nc(C(=O)NCC3CCCO3)cc3c2[nH]c2ccccc23)cc1 (stereo not drawn),i,i,25µM*,?,1%
COc1cc(S(=O)(=O)N2CCN(Cc3ccc4c(c3)OCO4)CC2)c(C)cc1C,i,i,7%,7%,14µM*
COc1ccc(OC)c(NS(=O)(=O)c2ccc(-c3cc(C)no3)s2)c1,i,i,16µM*,.,.
CNC(=S)N1CCC(Cc2ccccc2)CC1,?,i,4%,2%,-9%
Cc1ccc(-n2nc3c(=O)n(CC(=O)NCCC(C)C)nc(C)c3c2C)cc1,i,i,18%,.,.
Cc1snc(SCC(=O)c2ccc([N+](=O)[O-])cc2)c1C#N,i,i,22µM*,2%,6%
Cc1ccc(C)c(NC(=O)C(=O)NCC(c2cccnc2)N2CCN(c3ccc(F)cc3)CC2)c1 (stereo not drawn),i,i,16%,.,.
CC(=O)c1cc(-c2ccccc2)n(CC(=O)NCc2ccccc2C)c1C,i,i,11%,.,.
COc1ccc(N2CCN(C(=O)CCC(=O)N3CCOc4ccc(C)cc43)CC2)cc1,i,i,4%,-1%,5%
c1csc(-c2nc3c4ccccc4c4ccccc4c3[nH]2)c1,i,i,20µM*,3%,10%
O=C(NC1=C(Nc2ccc(Cl)cc2)C(=O)c2ccccc2C1=O)c1ccccc1,i,.,8%,8%,?
SMILES,Abeta rescue,FUS yeast rescue,TDP43 rescue,aSyn yeast inh,Mito fusion act
Cc1cccc(-c2nc(CCNC(=O)COc3ccccc3)cs2)c1,i,i,35µM*,.,.
O=C(NCc1ccccc1)c1cc(C2CCCN(C(=O)CCCc3ccccc3)C2)on1 (stereo not drawn),i,i,35µM*,-3%,.
COc1ccc(-c2nc(CNS(=O)(=O)c3cccc(F)c3)cs2)cc1,i,i,13µM*,.,.
CCCN1CNc2c(c(=O)[nH]c(=S)n2CCc2ccsc2)C1,.,.,.,-1%,.
Cc1nn(-c2ccccc2)c2c1N(CC(=O)N1CCN(c3cccc(Cl)c3)CC1)C(=O)CS2,i,i,0%,.,.
O=C(N/N=C/C(Cl)=C/c1ccccc1)c1ccccn1,i,i,10µM*,-13%,-4%
O=C(COc1ccccc1)Nc1nnc(-c2ccc3c(c2)CCCC3)o1,?,i,11µM*,10µM*,-13%
O=C(O)c1ccc(OS(=O)(=O)c2ccc(Cl)s2)cc1,i,i,14µM*,5%,7%
Cc1ccccc1CNc1nc(N(C)C)nc2c1cnn2C,i,i,20µM*,.,.
COCCNC(=S)N/N=C(\C)c1ccc2cc(OC)ccc2c1,i,i,7%,-9%,3%
O=c1[nH]c2cc3c(cc2cc1C(c1nnnn1Cc1ccccc1)N1CCCCCC1)OCCO3 (stereo not drawn),i,i,-8%,8%,2%
CC(C)(C)Cc1c(-c2cccc(Cl)c2)nc2ccc(Cl)cn12,i,i,0%,-14%,.
NS(=O)(=O)c1ccc(N=Nc2ccc(O)c3ncccc23)cc1,i,i,?,-22%,-12%
COc1ccc(S(=O)(=O)Nc2cccc3c2O[C@H](CN(C)S(=O)(=O)c2cccs2)[C@@H](C)CN([C@H](C)CO)C3=O)cc1,i,?,-19%,-3%,.
CC1(Cc2cccc(C(F)(F)F)c2)C(=O)Nc2c(Cl)cccc21 (stereo not drawn),i,i,0%,22µM*,.
CCCCSc1ccc2nc(-c3ccc(C#N)cc3)cn2c1,i,i,11µM*,-12%,8%
CC(=O)/C(=C/c1ccccc1)C(=O)Nc1ccccc1C,i,i,2.5µM*,?,1%
O=C1CCC/C1=C/Nc1ccc2c(c1)OCO2,i,i,4%,.,3%
Clc1cccc(Cc2c(-c3cccc(Br)c3)nc3c4ccccc4ccn23)c1,i,i,20%,-3%,.
COc1ccc(O)c(/C=N/n2c(-c3ccco3)csc2=Nc2cccnc2)c1,i,.,14%,-8%,2%
CC(=O)c1ccc(NC(=O)Cn2c(=O)n(Cc3ccco3)c(=O)c3sc4ccccc4c32)cc1,i,i,1%,.,.
COc1ccc(-c2c(C)nn3c(C(F)(F)F)cc(C)nc23)cc1,i,i,27%,-5%,.
CNc1oc(-c2ccc(Cl)cc2)nc1P(=O)(c1ccccc1)c1ccccc1,i,?,18µM*,21%,-14%
CCCCS(=O)(=O)c1oc(-c2cccs2)nc1S(=O)(=O)c1ccc(F)cc1,i,i,22µM*,.,.
COc1ccc(NC(=O)N2CCC(CN3CCCC3)CC2)c(OC)c1,i,i,16%,.,.
CC1(Cc2ccc3c(c2)OCO3)C(=O)Nc2c(Cl)ccc(Cl)c21 (stereo not drawn),i,i,?,22µM*,.
COc1ccc(CN2C(=O)c3cccnc3C2=O)cc1S(=O)(=O)N1CC(C)CC(C)C1 (stereo not drawn),i,i,16%,-15%,-2%
O=C(CCc1ccccc1)N[C@H]1[C@@H](OC(=O)c2cccnc2)CCC[C@]12C(=O)N(Cc1ccccc1)c1ccccc12,.,i,.,.,.
